Values joined by “and” are separate entries in the source; they are usually repeats but may differ in a detail not shown here. Equal entries are not always repeated. Inconclusive results are not listed. Where a call stands in place of a potency, no number is given. Active and inactive are the calls of the source. The call rests on the fitted dose curve.

Assay [1] can be described thus: Cytotoxicity counterscreen for inhibitors of SARS-CoV-2 cell entry (AID 1645845). Further: nearly all actives have a fitted effect of over 50% in size. To be noted: cell viability (SARS-CoV-2 entry assay cells); series mostly up to 57.1 µM. The procedure, abridged:
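Counterscreen run in the same HEK293-ACE2 line as the pseudotyped-particle entry assay, without particles. Viability after 48 h at 37 C was read as ATP luminescence, scaled between cell-containing and cell-free wells.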
A general note: A counterscreen serves to expose hits that act by an unwanted route or on another target.

Assay [2] in a line: Primary qHTS to identify inhibitors of SARS-CoV-2 cell entry (AID 1645846). Further: nearly all actives have a fitted effect of over 45% in size. Further: potency means the concentration at half of the fitted maximal effect. The note with it: SARS-CoV-2 pseudovirus cell entry assay, luminescence; activity change, negative = inhibition: at 57.1 µM (top of the series) unless noted; series mostly up to 57.1 µM. The procedure, abridged: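 Inhibition of spike-mediated entry was scored in human ACE2-transfected Expi293F cells. Particles were MLV-pseudotyped with Wuhan-Hu-1 S carrying a 19-aa C-terminal deletion; signal was luciferase after two days, scaled between spike PP and fusion-protein-free PP.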
(In qHTS, concentration-response curves come from the screen itself.)

Turning to `CCOC(=O)NNc1nncc2ccccc12`, the Potency entry in assay [1] and in assay [2] was “inactive” in each case.

In the case of `CC(=O)Nc1ccc(S(=O)(=O)Nc2ccc([N+](=O)[O-])cc2)cc1`, the Potency entry in assay [1] and in assay [2] was “inactive” in each case.

For `Cc1ccc(O)cc1`, the Potency entry in assay [1] is “inactive”. For the same molecule, the activity change, negative = inhibition in assay [2] is -24.6%.

Consider `O=C(O)CCNC(=O)c1ccccc1`, for which the Potency result in assay [1] and in assay [2] was “inactive” throughout.

As to `CNC1CCCN(c2c(F)cc3c(=O)c(C(=O)O)cn(C4CC4)c3c2OC)C1` (centres undefined), the Potency result in assay [1] is “inactive”. Besides, in assay [2], the activity change, negative = inhibition was -27.9% and -16.1%.

Take `O=C1c2cccc(O)c2C(=O)c2c(O)cccc21`: the Potency entry in assay [1] and in assay [2] was “inactive” each time.

With `CCc1cccc2c3c([nH]c12)C(CC)(CC(=O)O)OCC3` (centres undefined), the Potency result in assay [1] and in assay [2] was “inactive” throughout.

In the case of `C[N+](C)(C)CCOC(=O)CCC(=O)OCC[N+](C)(C)C`, the Potency entry in assay [1] and in assay [2] was “inactive” each time.

Turning to `Nc1ccc(S(=O)(=O)Nc2nccs2)cc1`, in assay [1], the Potency result was “inactive”. Also, in assay [2], the activity change, negative = inhibition was 4.2%.

As for `C[C@H]1NCc2cc(-c3ccc4c(=O)c(C(=O)O)cn(C5CC5)c4c3OC(F)F)ccc21`, the Potency entry in assay [1] was “inactive”. In addition, the activity change, negative = inhibition in assay [2] was -12.7% [at 27.1 µM].

Consider `C[N+]12CCC(CC1)C(OC(=O)C(O)(c1ccccc1)c1ccccc1)C2` (centres undefined), for which the Potency result in assay [1] and in assay [2] was “inactive” throughout.

Consider `CCCNC(C)(C)COC(=O)c1ccccc1`, for which the Potency result in assay [1] is “inactive”. In addition, in assay [2], the activity change, negative = inhibition came out at 3.38%.

`NCCNC(=O)c1ccc(Cl)cn1`: in assay [1], the Potency entry was “inactive”. Further, the activity change, negative = inhibition in assay [2] was -12.8%.

Take `CC/C(=C(/CC)c1ccc(O)cc1)c1ccc(O)cc1`: the Potency result in assay [1] was “inactive”. Besides, in assay [2], the Potency is 17.8 µM (active).

Consider `C[C@]12C=CC(=O)C=C1CC[C@H]1[C@@H]3C[C@@H](O)[C@](O)(C(=O)CO)[C@@]3(C)C[C@H](O)[C@@]12F`, for which the Potency entry in assay [1] was “inactive”. In assay [2], the activity change, negative = inhibition is 4.58%.

On to `CC[N+](CC)(CC(=O)Nc1c(C)cccc1C)Cc1ccccc1`, for which the Potency entry in assay [1] and in assay [2] was “inactive” throughout.

Turning to `CN1C(=O)CC(c2ccccc2)C1=O` (centres undefined), the Potency result in assay [1] is “inactive”. In addition, the activity change, negative = inhibition in assay [2] is -27.2%.

Source of the values: PubChem BioAssay (NCATS).
